# E coli Lon inh: inhibitors of E. coli Lon protease. P0A9M0. purified E. coli Lon protease, fluorescence polarization. inhibition, % at 7.94 µM. 360,000 compounds, 0.42% hits. AID 602123; in the data active = inhibition above about 13%, passing the limit was not always enough;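 also: 0% = enzyme with probe and DMSO and 100% = no enzyme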
# Cardiac RTF inh: cardiac RTF calcium desensitization; P19429+P45379; IANBD-labeled cardiac RTF, Ca2+ fluorescence; inhibition, % at 7.15 µM; 340,000 compounds, 0.12% hits;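 active = inhibition above the mean inhibition of all tested compounds plus 3 SD, cut at about 17% in these data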;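 also: assay run at fixed EC70 calcium of 1.6 mM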
# GLD-1 RNA inh: GLD-1-TGE RNA interaction inhibition (C. elegans); Q17339; purified GLD-1 + fluorescein TGE RNA, fluorescence polarization; inhibition, % at 5.96 µM; 320,000 compounds, 0.44% hits; AID 2280;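 active = percent inhibition above a per-plate cutoff, the plate mean of test compounds plus 3 SD, cut at about 30% in these data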;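 also: 0% = DMSO wells with GLD-1 and probe and 100% = wells lacking GLD-1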
# Target sequence (Q17339 whole entry, looked up): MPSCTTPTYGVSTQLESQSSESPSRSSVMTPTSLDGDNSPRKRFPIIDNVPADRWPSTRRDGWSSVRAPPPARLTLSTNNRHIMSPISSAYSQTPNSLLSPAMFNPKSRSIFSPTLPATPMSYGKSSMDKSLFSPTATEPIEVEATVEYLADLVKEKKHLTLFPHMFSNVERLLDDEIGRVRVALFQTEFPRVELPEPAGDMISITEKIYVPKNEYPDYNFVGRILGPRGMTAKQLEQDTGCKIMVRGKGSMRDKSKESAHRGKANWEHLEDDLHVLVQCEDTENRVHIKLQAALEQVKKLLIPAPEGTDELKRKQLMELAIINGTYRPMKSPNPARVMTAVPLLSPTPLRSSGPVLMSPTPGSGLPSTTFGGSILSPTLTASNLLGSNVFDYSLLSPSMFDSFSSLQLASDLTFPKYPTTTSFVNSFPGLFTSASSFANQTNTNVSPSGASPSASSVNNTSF
# BCLXL inh: Bcl-xL (human) inhibition; Q07817; GST-Bcl-xL / FITC-Bim BH3 peptide fluorescence polarization; inhibition, % at 10.9 µM; 320,000 compounds, 0.7% hits; AID 2129;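 active = inhibition above the mean of all tested compounds plus 3 SD, cutoff set per campaign, cut at about 30% in these data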;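 also: 0% = DMSO wells and 100% = unlabeled Bim-BH3 peptide competitor; inhibitors lower millipolarization by displacing the labeled peptide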
# cardiac RTF act: increases calcium sensitivity of human cardiac regulated thin filaments; AID 493008; IANBD-labeled TnC RTF fluorescence at EC20 calcium; 0% EC20 calcium, 100% full calcium; activation, % at 7.2 µM; P19429+P45379; 340,000 compounds, 0.24% hits;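 active = activation above the mean over all tested compounds plus 3 SD, cut at about 30% in these data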;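 also: rise in fluorescence read as greater calcium sensitivity of cardiac thin filaments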
# eLon confirm: E. coli Lon inhibition confirmation | shares compounds with E coli Lon inh | inhibition, % at 7.94 µM | 1,400 compounds, 31% hits | purified E. coli Lon, fluorescence polarization; in the data active = inhibition above about 16%;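 also: 0% = enzyme with probe and DMSO and 100% = no enzyme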
# * hit, by the source's call; i = inactive; x = no result given; + = active, no number. Most compounds without a hit are left out; they make up all but 1.2% or so of the library.
SMILES,E coli Lon inh,Cardiac RTF inh,GLD-1 RNA inh,BCLXL inh,cardiac RTF act,eLon confirm
COc1ccc(C2CC(=O)C(C=NCC(C)C)=C(O)C2)cc1 (stereo not given),-14.9,-12.9,x,x,-6.2,x
Cc1[nH]c2ccccc2c1/C=N/NC(=O)CNC(=O)c1ccco1,-1.4,x,-0.3,2.3,x,x
CC(OC(=O)c1ccc(CN2CCCC2=O)cc1)C(=O)Nc1ccc(Cl)cc1 (stereo not given),24.4*,-1.9,4.0,1.6,-1.9,59.9*
Cc1ccccc1NC(=O)CSc1nnc(-c2ccco2)c(-c2ccco2)n1,18.1,-5.1,5.2,27.0,-4.3,x
COc1ccc(NC(=O)c2cccc(-c3ccc(O)cc3)c2)cn1,74.1*,-35.9,135.2*,144.1*,15.7,34.7*
CCC(CC)N1CCN(Cc2nc3ccc([N+](=O)[O-])cc3c(=O)n2-c2ccccc2F)CC1,-7.6,-4.7,-3.2,2.1,-3.7,x
Cc1cc2cc(CNC(=O)c3cccs3)ccc2n1C,26.8*,-21.2,14.8,14.0,5.7,13.7
Cc1ccc(S(=O)(=O)N/N=C/c2ccc(C#N)cc2)cc1,4.4,-9.1,2.0,2.8,-1.8,x
CCc1ccc(NC(=O)CSCc2nc(N)nc(Nc3ccccc3CC)n2)cc1,-9.3,5.2,-1.5,-1.9,-4.2,x
Nc1c(NCc2ccccc2)c(=O)[nH]c(=O)n1Cc1ccccc1,15.4*,-14.3,86.0*,70.0*,0.3,15.5
CC1CC(C)CN(C(=O)C2CCN(S(=O)(=O)c3c(Cl)cccc3Cl)CC2)C1 (stereo not given),0.5,-9.5,1.8,-2.1,-0.8,x
O=C(COc1ncnc2cc([N+](=O)[O-])ccc12)NC(=O)NC1CCCCC1,0.4,2.9,1.6,7.3,-1.3,x
CC(NS(=O)(=O)c1ccc(N)cc1)C1CC2CCC1C2 (stereo not given),-2.3,-27.1,-0.2,0.0,7.1,x
Cn1cnnc1SCC(=O)Nc1ccc2ccccc2c1,14.0*,-1.8,6.8,-0.1,-2.3,1.3
COc1ccc(NC(=O)/C=C/c2cccc(C(F)(F)F)c2)cn1,0.6,6.8,9.2,9.5,1.2,x
CCOC(=O)c1c(C)[nH]c(C(=O)C(C)OC(=O)c2ccc(NC(=O)CC#N)cc2)c1C (stereo not given),-10.8,-4.3,-4.2,-3.3,0.3,x
CCOC(=O)C1CCCN(C(=O)Cc2c(C(=O)O)[nH]c3ccccc23)C1 (stereo not given),24.4*,-7.8,8.4,0.2,0.8,20.6*
COc1ncnc2c1NC1=C(S2)C(=NCCC(=O)O)CC(C)(C)C1,64.8*,-29.1,102.6*,144.5*,28.1,154.0*
Cc1nnc(N2C(=O)C(O)=C(C(=O)c3ccco3)C2c2cccc([N+](=O)[O-])c2)s1 (stereo not given),8.0,-5.4,-4.4,3.5,-1.9,x
CC1(C)CC(=O)/C(=C(\O)Cc2ccccc2)C(=NCCCCCC(=O)O)C1,-4.8,-13.0,4.7,3.1,-0.6,x
O=C(O)c1ccc(N2CCCCCC2)c(N2C(=O)c3ccccc3C2=O)c1,0.3,0.5,4.3,6.7,5.7,x
CCNc1ccc2noc3c2c1C(=O)c1ccccc1-3,+,i,191.8*,175.4*,+,183.0*
Cc1cc(C)n2nc(C(=O)OCC(=O)NC3CCS(=O)(=O)C3)nc2n1 (stereo not given),-4.2,x,x,x,x,x
COc1ccc(/C=C2\CCc3c2nc2ccccc2c3C(=O)O)cc1OC,64.9*,-49.7,117.2*,98.8*,4.0,13.4
CCCOC1CCCN(C(=O)CCCn2nnnc2CN2CCOCC2)C1 (stereo not given),-7.1,-2.0,0.5,3.9,-6.6,x
SMILES,E coli Lon inh,Cardiac RTF inh,GLD-1 RNA inh,BCLXL inh,cardiac RTF act,eLon confirm
CCOc1ccccc1N1CCN(Cc2ccc(Br)s2)CC1,28.2*,-4.5,8.5,1.1,0.7,10.8
CCCn1nc([N+](=O)[O-])c(C(C#N)c2nc3ccccc3o2)c(Cl)c1=O (stereo not given),-4.3,1.4,2.0,21.0,-8.5,x
OCCN(CCO)c1nc(N2CCCCC2)c2nc(N(CCO)CCO)nc(N3CCCCC3)c2n1,147.9*,-199.4,154.9*,x,177.3*,159.1*
COc1ccc2nc(SCC(=O)N3CCCCC3)c(C#N)cc2c1,-6.5,5.2,3.7,1.7,-0.6,x
Cc1c(C=O)c2ccccn2c1C(=O)c1cccs1,31.1*,-6.1,78.8*,87.6*,15.8,22.0*
CC1=CC2(C#N)C3(N=C(N)C2(C#N)C(c2ccccc2)N1)OCCO3 (stereo not given),16.3,-3.3,x,x,1.3,x
O=C1c2ccccc2-c2onc3ccc(N4CCCC4)c1c23,159.7*,i,x,x,395.5*,-21.4
COc1cc(-c2c(C(C)=O)c(C)nc3c2C(=O)c2ccccc2-3)cc(OC)c1OC,-3.3,1.4,x,x,-5.8,x
N#Cc1ccc(CC(=O)c2ccccc2)[nH]c1=O,24.8*,-2.8,x,x,-3.7,-97.7
COc1ccc(C/C(C)=N/Nc2nc(C)cc(=O)[nH]2)cc1,-5.5,-3.2,3.5,2.2,1.7,x
CN(C)c1ccc2nc3c(=O)[nH]c(=O)nc-3n(CC(O)C(O)C(O)CO)c2c1 (stereo not given),165.4*,-173.8,163.2*,189.6*,124.8*,82.0*
CCc1cc[n+](-c2nc([O-])sc2C=O)cc1,40.1*,-27.0,98.9*,122.4*,21.9,7.7
CCOP(=O)(OCC)C(NC(=O)c1cc([N+](=O)[O-])cc([N+](=O)[O-])c1)C(F)(F)F (stereo not given),20.7*,-2.8,6.4,2.1,-2.1,24.4*
COC(=O)c1ccc(NC(=O)CSC2=NCCN2)cc1,-1.0,-5.1,2.2,3.0,11.3,x
Cc1ccc(C(=O)N2CCC3(CC2)NCCc2[nH]cnc23)cc1,1.3,-9.5,-4.7,1.9,1.8,x
O=C1c2ccccc2-c2onc3ccc(NCc4ccco4)c1c23,128.2*,i,164.7*,164.9*,714.8*,118.0*
Nc1cccc2c(O)cccc12,16.7,-2.2,-0.9,5.9,-0.5,x
CC(=O)c1cc2c(s1)-c1cc(F)ccc1OC2,4.2,-3.5,9.1,10.3,-6.0,x
CCc1ccc(N(C(=O)c2csnn2)C(C(=O)NC(C)(C)C)c2cccnc2)cc1 (stereo not given),3.6,-9.0,4.1,4.8,-2.6,x
Cn1cccc1C1Nc2ccccc2NC2=C1C(=O)CC(C)(C)C2 (stereo not given),39.4*,-17.1,9.0,3.3,6.8,-9.5
Oc1cccc(Nc2ccccc2)c1,-5.7,x,7.7,17.4,x,x
CC1CCc2nc(NC(=O)C3CC3)sc2C1 (stereo not given),-0.9,0.0,-3.8,1.5,-5.3,x
CCOC(=O)c1ccc2ncc(C(=O)OCC)c(NCCN(C)C)c2c1,22.3*,-26.2,9.6,7.0,10.1,1.1
CC(NS(=O)(=O)c1ccccc1)C1CC2CCC1C2 (stereo not given),22.7*,2.5,6.2,-1.6,3.4,-1.7

# Source: PubChem (The Scripps Research Institute Molecular Screening Center)
